Assay results from PubChem BioAssay (EPA / NIEHS).
Where “and” joins values, the source holds several entries; their conditions need not be identical. Equal entries are not always repeated. More than one record can exist for a structure, and the calls need not agree. Calls of active or inactive are those of the source. The calls were made as follows: active = hit-call score of the fitted dose curve at least 0.9, where 1 is the maximum; inactive = score below 0.9.

Tests used:
[1] = biological target: Transcription factor E2F1 (Homo sapiens) (UniProt Q01094); assay: ATG_E2F_CIS: Attagene CIS-FACTORIAL HepG2 Assay for human E2F Transcription Factor 1 (AID 2282935); conditions: HepG2 Attagene cis-reporter, E2F reporter RNA transcripts; actives raise or lower the signal
In short: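 Gain or loss of reporter transcript, fitted against DMSO, reflects E2F1-driven transcription. Transiently transfected HepG2 dosed 24 h before RNA isolation. Quantified by fluorescent RT-PCR products separated by capillary electrophoresis.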

[2] = ATG_E_Box_CIS: Attagene CIS-FACTORIAL HepG2 Assay for human Enhancer Box (E-box) (AID 2282936); conditions: HepG2 E-box cis-reporter transcription, actives raise or lower the signal
In short: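 E-box-driven reporter transcripts measured in transiently transfected HepG2 after 24 h exposure: RNA reverse-transcribed, PCR-amplified, fluorescently labelled, digested and resolved by capillary electrophoresis. Gain or loss relative to DMSO.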

[3] = ATG_M_61_CIS: Attagene CIS-FACTORIAL HepG2 Assay for M61 Transcription Factor (Internal Marker) (AID 2282937); conditions: HepG2 Attagene CIS-FACTORIAL M61 internal marker reporter; actives raise or lower the signal
In short: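 Human liver HepG2, transient MRTU transfection (cis promoter elements), 24 h compound. Total RNA → oligo(dT) RT → PCR → FAM label → HpaI → CE. Internal background marker; bidirectional fitting, DMSO = baseline.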

[4] = ATG_EGR_CIS: Attagene CIS-FACTORIAL HepG2 Assay for human Early Growth Response 1 (EGR1) (AID 2282938); conditions: HepG2 Attagene CIS-FACTORIAL EGR reporter mRNA; actives raise or lower the signal
In short: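 Transient transfection of human HepG2 with multiple cis-regulated reporter units, chemical exposure 24 h, total RNA isolated. Reverse transcription, PCR, fluorescent labelling and capillary electrophoresis quantify reporter transcripts; activity fitted bidirectionally against DMSO.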

[5] = ATG_M_19_CIS: Attagene CIS-FACTORIAL HepG2 Assay for M19 Transcription Factor (Internal Marker) (AID 2282939); conditions: HepG2 Attagene CIS-FACTORIAL M19 internal marker reporter; actives raise or lower the signal
In short: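 Signals come from fluorescence of labelled reporter-specific PCR fragments resolved by capillary electrophoresis, following 24 h treatment of HepG2 cells transfected with cis-promoter reporter units; activity was fitted in both directions relative to DMSO.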

[6] = ATG_ERE_CIS: Attagene CIS-FACTORIAL HepG2 Assay for Estrogen Response Element (ERE) (AID 2282940); conditions: HepG2 ERE cis-reporter, Attagene RNA transcript; actives raise or lower the signal
In short: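 Fluorescence of capillary-separated, FAM-labelled reporter cDNA fragments indicates reporter mRNA levels in HepG2 cells exposed to chemicals for 24 h. Transient transfection with cis-regulated units; data fitted in both directions against DMSO.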

[7] = ATG_Ets_CIS: Attagene CIS-FACTORIAL HepG2 Assay for human Erythroblast Transformation Specific (ETS) (AID 2282941); conditions: HepG2 ETS cis-reporter transcription, actives raise or lower the signal
In short: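 Endogenous transcription factor activity read as reporter mRNA via RT-PCR and capillary electrophoresis, with gain or loss fitted bidirectionally against DMSO. Human HepG2 liver cells, transiently transfected CIS reporter constructs, 24 h exposure.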

[8] = biological target: Hepatocyte nuclear factor 3-beta (Homo sapiens) (UniProt Q9Y261); assay: ATG_FoxA2_CIS: Attagene CIS-FACTORIAL HepG2 Assay for human Forkhead box A2 (FOXA2) (AID 2282942); conditions: HepG2 cis-reporter transcription factor activity, 24 h; actives raise or lower the signal
In short: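 Transient MRTU transfection of HepG2 liver cells; 24 h treatment; total RNA → oligo(dT) RT → PCR → FAM primer extension → HpaI cut → CE. Bidirectional fit vs DMSO.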

[9] = ATG_FoxO_CIS: Attagene CIS-FACTORIAL HepG2 Assay for human Forkhead box O (FoxO) (AID 2282943); conditions: HepG2 Attagene cis-reporter, FoxO element, mRNA; actives raise or lower the signal
In short: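 Endogenous transcription factor activity read from multiplexed cis-promoter reporter transcripts in transiently transfected HepG2, 24 h after dosing. Reporter RNA measured via RT-PCR plus capillary electrophoresis of FAM-labeled products; gain or loss relative to DMSO.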

[10] = ATG_GATA_CIS: Attagene CIS-FACTORIAL HepG2 Assay for human GATA Binding Protein (AID 2282944); conditions: HepG2 GATA cis-element reporter, Attagene multiplex mRNA; actives raise or lower the signal
In short: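 After transfecting HepG2 cells with multiple cis-regulated reporter units, chemicals are dosed for 24 h; isolated RNA undergoes RT-PCR and fluorescent labeling before capillary electrophoresis, with activity expressed against DMSO.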

Measured: AC50

Hepatocyte nuclear factor 3-beta (Homo sapiens), sequence (Q9Y261 whole entry, looked up): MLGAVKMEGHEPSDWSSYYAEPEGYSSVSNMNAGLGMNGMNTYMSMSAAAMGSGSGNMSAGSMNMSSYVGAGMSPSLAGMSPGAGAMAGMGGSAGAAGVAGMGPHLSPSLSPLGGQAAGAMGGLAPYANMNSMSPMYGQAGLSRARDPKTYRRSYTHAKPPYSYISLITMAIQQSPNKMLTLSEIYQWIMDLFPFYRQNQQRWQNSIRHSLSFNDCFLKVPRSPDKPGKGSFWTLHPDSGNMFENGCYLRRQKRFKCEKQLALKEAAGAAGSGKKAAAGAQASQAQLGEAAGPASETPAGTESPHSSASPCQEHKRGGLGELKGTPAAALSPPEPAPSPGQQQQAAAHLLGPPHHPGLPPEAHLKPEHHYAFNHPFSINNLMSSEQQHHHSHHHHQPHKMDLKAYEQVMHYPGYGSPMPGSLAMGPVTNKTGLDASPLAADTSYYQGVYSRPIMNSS
Transcription factor E2F1 (Homo sapiens), sequence (Q01094 whole entry, looked up): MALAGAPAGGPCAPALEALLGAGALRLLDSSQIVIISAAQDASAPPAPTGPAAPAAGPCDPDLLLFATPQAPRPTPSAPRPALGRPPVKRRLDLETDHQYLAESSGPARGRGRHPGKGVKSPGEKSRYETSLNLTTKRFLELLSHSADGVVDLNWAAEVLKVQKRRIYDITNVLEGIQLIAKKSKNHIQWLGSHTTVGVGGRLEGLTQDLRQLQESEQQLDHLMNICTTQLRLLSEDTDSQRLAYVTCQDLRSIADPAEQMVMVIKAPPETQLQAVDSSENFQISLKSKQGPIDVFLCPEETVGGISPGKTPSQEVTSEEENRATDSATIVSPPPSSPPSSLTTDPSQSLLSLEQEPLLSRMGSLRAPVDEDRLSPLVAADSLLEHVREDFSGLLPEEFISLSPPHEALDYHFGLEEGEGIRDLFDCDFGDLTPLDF

CCCCCCC(C)OC(=O)CCCCC(=O)OC(C)CCCCCC (stereo not drawn)
inactive: all assays above

FC(F)(F)C(F)(F)C(F)(F)C(F)(F)CCI
active: [6] 16.3 µM
inactive: [1] | [2] | [3] | [4] | [5] | [6] | [7] | [8] | [9] | [10]

CCO[Si](CCC(F)(F)C(F)(F)C(F)(F)C(F)(F)C(F)(F)C(F)(F)F)(OCC)OCC
inactive: all assays above

CNC(=S)NC
inactive: all assays above

O=C(O)C(F)(F)C(F)(F)C(F)(F)C(F)(F)C(F)(F)C(F)(F)C(F)(F)C(F)(F)Cl
active: [4] 50 µM and 64.8 µM | [6] 15.4 µM and 21.7 µM
inactive: all other assays above

CC(CCl)OP(=O)(OC(C)CCl)OC(C)CCl (stereo not drawn)
inactive: all assays above

CO[Si](OC)(c1ccccc1)c1ccccc1
active: [6] 72.8 µM
inactive: all other assays above

FC(F)(F)C(F)(F)CNCC(F)(F)C(F)(F)F
inactive: all assays above

O=C(O)C(F)(OC(F)(F)C(F)(OC(F)(F)C(F)(OC(F)(F)C(F)(F)C(F)(F)F)C(F)(F)F)C(F)(F)F)C(F)(F)F (stereo not drawn)
inactive: all assays above

O=C(O)C(F)(F)C(F)(F)OC(F)(F)F
inactive: all assays above

C=CC(F)(F)C(F)(F)C(F)(F)C(F)(F)C(F)(F)C(F)(F)C(F)(F)C(F)(F)C=C
active: [6] 4.46 µM
inactive: all other assays above

FC1CC(F)(F)C(F)(F)C1(F)F (stereo not drawn)
inactive: all assays above

FC(F)(F)C(F)(F)C(F)(F)C(F)(F)C(F)(F)C(F)(F)C(F)(F)C(F)(F)F
inactive: all assays above

O=C(O)C(F)(F)C(F)(F)C(F)(F)C(F)(F)F
inactive: all assays above

Oc1ccc(Nc2ccccc2)cc1
active: [2] 100 µM | [6] 8.42 µM
inactive: all other assays above

C=CC(=O)OCC(F)(F)C(F)(F)C(F)(F)C(F)(F)C(F)(F)C(F)(F)C(F)(F)F
active: [6] 21 µM
inactive: all other assays above

Nc1ccc(Oc2cccc(Oc3ccc(N)cc3)c2)cc1
inactive: [3] | [6] | [8]
active: [1] 33.4 µM | [2] 179 µM | [4] 26.2 µM | [5] 51.5 µM | [7] 112 µM | [9] 163 µM | [10] 135 µM

O[Si](c1ccccc1)(c1ccccc1)c1ccccc1
active: [2] 15.8 µM | [6] 12.8 µM
inactive: all other assays above

C=CC(=O)OCC(F)(F)C(F)(F)C(F)(F)C(F)(F)COC(=O)C=C
active: [2] 34.9 µM | [4] 63 µM
inactive: all other assays above

N=C(N)C(F)(F)C(F)(F)C(F)(F)C(F)(F)C(F)(F)C(F)(F)C(F)(F)F
active: [1] 199 µM | [2] 68.5 µM | [6] 38.6 µM | [10] 243 µM
inactive: all other assays above

CCCCCC=O
inactive: all assays above

OCCCC(F)(F)C(F)(F)C(F)(F)C(F)(F)C(F)(F)C(F)(F)C(F)(F)F
active: [2] 72.9 µM | [5] 264 µM | [6] 19.9 µM | [7] 50 µM | [9] 65.3 µM | [10] 78.9 µM
inactive: [1] | [2] | [3] | [5] | [6] | [7] | [8] | [9] | [10]

FC(F)(Br)C(F)(F)C(F)(F)C(F)(F)C(F)(F)C(F)(F)Br
active: [6] 8.15 µM
inactive: all other assays above

Cc1ccc(S(=O)(=O)OCC(F)(F)C(F)(F)C(F)(F)C(F)(F)C(F)(F)C(F)F)cc1
inactive: all assays above

Nc1cc(Cl)c(N)c(Cl)c1
active: [6] 7.29 µM
inactive: all other assays above

O=S(=O)(OCC(F)F)C(F)(F)F
inactive: all assays above

FC(F)(F)C(F)(F)C(F)(F)C(F)(F)C(F)(F)C(F)(F)C(F)(F)C(F)(F)CCS
inactive: all assays above

CCCCCCOC(=O)c1ccccc1
inactive: all assays above

OCC(F)(F)C(F)(F)C(F)(F)C(F)(F)C(F)(F)C(F)(F)F
active: [1] 234 µM | [2] 150 µM | [4] 248 µM | [7] 236 µM
inactive: all other assays above

[Co]
inactive: all assays above

Nc1ccc([N+](=O)[O-])cc1O
inactive: all assays above

OCC(F)(F)C(F)(F)C(F)(F)F
inactive: all assays above

OCC(F)(F)C(F)(F)C(F)(F)C(F)F
inactive: all assays above

C=C(C)C(=O)OCC(F)(F)C(F)(F)C(F)(F)C(F)(F)C(F)(F)C(F)(F)C(F)(F)F
active: [6] 16.2 µM
inactive: all other assays above

O=C(Cl)C(F)(F)C(F)(F)C(F)(F)C(F)(F)C(F)(F)C(F)(F)C(F)(F)C(F)(F)F
not listed: [6]
inactive: all other assays above

CCN(Cc1cccc(S(=O)(=O)O)c1)c1ccc(C(=C2C=CC(=[N+](CC)Cc3cccc(S(=O)(=O)O)c3)C=C2)c2ccc(O)cc2S(=O)(=O)[O-])cc1
not listed: [6]
inactive: all other assays above

CCCCCCCCCCCCCCCC[N+](C)(C)Cc1ccccc1
active: [2] 47.1 µM
not listed: [6]
inactive: all other assays above

COC(=O)CCC(F)(F)C(F)(F)C(F)(F)C(F)(F)F
not listed: [6]
inactive: all other assays above

NC(=O)C(F)(F)C(F)(F)C(F)(F)C(F)(F)F
not listed: [6]
inactive: all other assays above

O=C(O)C(F)(F)C(F)(F)F
inactive: all assays above

O=C(O)C(F)(OC(F)(F)C(F)(OC(F)(F)C(F)(F)C(F)(F)F)C(F)(F)F)C(F)(F)F (stereo not drawn)
not listed: [6]
inactive: all other assays above

FC(F)(F)C(F)(F)C(F)(F)C(F)(F)C(F)(F)C(F)(F)C(F)(F)Br
inactive: all assays above

C1COCCN1
not listed: [6]
inactive: all other assays above

O=C(O)C=C(C(F)(F)F)C(F)(F)F
inactive: all assays above

O=C(O)C(F)(F)C(F)(F)C(F)(F)C(F)(F)C(F)(F)C(F)(F)C(F)(F)C(F)(F)C(F)(F)C(F)(F)C(F)(F)C(F)(F)F
not listed: [6]
inactive: all other assays above
